Source: PubChem BioAssay (National Center for Advancing Translational Sciences (NCATS))
In the library only some 8% were active in any assay of this set; here they are far more common.
KB-3-1 cytotox – kills parental KB-3-1 adenocarcinoma cells; KB-3-1 viability, CellTiter-Glo ATP luminescence, 72 h; Potency, µM (top dose mostly 46.1 µM), actives largely listed as cytotoxic; 1.4% of 400,000 active; also: nearly all actives have a fitted effect of over 60% in size
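72 h, 37 °C compound treatment of KB-3-1 parental cells; CellTiter-Glo added, 10 min, luminescence read. Data corrected against DMSO-only plates and normalized before curve fitting.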
KB-V1 cytotox – kills drug-selected multidrug resistant KB-V1 cells | 3.4% of 400,000 active | KB-V1 MDR cells viability, CellTiter-Glo, 72 h | Potency, µM (highest dose often 46.1 µM), hits mostly cytotoxic; also: nearly all actives have a fitted effect of over 60% in size
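Luminescent ATP read-out (CellTiter-Glo, 10 min) measures survival of drug-selected KB-V1 MDR cells after 72 h, 37 degrees C compound exposure. Medium: phenol-red-free DMEM, 10% FBS. Values from fitted concentration-response curves.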
SW480 rereplic – induces DNA re-replication in SW480 colon adenocarcinoma cells | SW480 DNA re-replication, Hoechst DNA content imaging, 48 h | Potency, µM (series often up to 46.1 µM), actives largely listed as activators | 1.8% of 340,000 active | AID 624297; also: nearly all actives have a fitted effect of over 55% in size
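SW480 cells exposed to compounds for 48 hr at 37 C, 5% CO2, then Hoechst-stained 40 min. Nuclear DNA content imaged by fluorescence scanning (405 nm excitation, 500-530 nm emission); re-replication scored as increased high-intensity nuclei.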
HT1080-NT tox – kills 2HG-producing HT-1080-NT fibrosarcoma cells; Potency, µM (series often up to 46.1 µM), most hits filed as cytotoxic; HT-1080-NT fibrosarcoma viability, CellTiter-Glo ATP luminescence, 48 h; AID 686970; 1.6% of 360,000 active;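 also: NT is the 2HG producing partner of a matched IDH1 knockdown line; nearly all actives have a fitted effect of over 55% in size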
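Compounds were tested in concentration-response format on HT-1080-NT cells for 48 hours at 37 degrees C. Cell viability came from CellTiter-Glo luminescence; curves were classified by r2, response magnitude and activity.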
MCF10A rerep – induces DNA re-replication in MCF 10a normal breast cells. Potency, µM (series often up to 46.1 µM), hits mostly activators. AID 624296. MCF 10A DNA re-replication, Hoechst nuclear intensity, 48 h. 2.9% of 350,000 active; also: nearly all actives have a fitted effect of over 50% in size
HT1080 IDH1KD tx – HT-1080 IDH1 knockdown cell toxicity (counter line); HT-1080 IDH1 knockdown viability, ATP luminescence, 48 h; Potency, µM (highest dose often 46.1 µM), actives largely listed as cytotoxic; 2% of 360,000 active
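Assay cells: HT-1080 with IDH1 knockdown, 750 per well, RPMI/5% FBS. Exposure: 48 h at 37 °C following 2 h pre-incubation. Read: CellTiter-Glo luminescence; fitted concentration-response, curve class assigned.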
Of the large screens only hits and unclear results are named; the others gave an inactive call. Calls follow the shape of the dose curve; as a rule, active = well fitted curve in the direction sought with a large enough effect; inconclusive = small, poorly fitted or top-dose-only effect, or another doubt; inactive = no such curve, though single readings can be large; an effect the other way counts as inactive or inconclusive.

CS(=O)(=O)c1ccc([C@@H](O)[C@@H](COC(=O)CN)NC(=O)C(Cl)Cl)cc1	none (no result: KB-3-1 cytotox, KB-V1 cytotox, HT1080-NT tox, HT1080 IDH1KD tx)
CNc1oc(/C=C/c2cccc(OC)c2)nc1C#N	SW480 rereplic 18.4µM, MCF10A rerep 20.6µM
CCCCn1c(-c2cccc(Br)c2)nc2cc3[nH]c(=O)c(C(C)C)nc3cc21	KB-3-1 cytotox inconclusive, SW480 rereplic inconclusive, MCF10A rerep 18µM
Nc1nc(=S)c2ncn([C@@H]3O[C@H](CO)[C@@H](O)[C@H]3O)c2[nH]1	KB-3-1 cytotox inconclusive, KB-V1 cytotox 0.92µM, HT1080-NT tox 1.5µM, MCF10A rerep inconclusive, HT1080 IDH1KD tx 0.92µM
CC(=O)c1ccc(NC(=O)C(C)O/N=C(\N)c2ccccc2)cc1 (configuration not stated)	KB-V1 cytotox 23µM
C[C@]1(O)CC(=O)C=C[C@H]1Nc1ccccc1	KB-3-1 cytotox inconclusive, SW480 rereplic inconclusive, HT1080-NT tox 21µM, MCF10A rerep inconclusive, HT1080 IDH1KD tx inconclusive
Cc1ccc(CCNC(=O)c2cccc(Nc3nc4ccccc4nc3-n3nc(C)cc3C)c2)cc1	none (no result: SW480 rereplic, HT1080-NT tox, MCF10A rerep, HT1080 IDH1KD tx)
Cc1ccc(OCC(=O)N/N=C/C=C/c2ccco2)c(Br)c1	SW480 rereplic 16µM, MCF10A rerep inconclusive, HT1080 IDH1KD tx inconclusive
CC(NC(=O)c1cnn2c1NC(=C1CC1)C=C2C(F)F)c1ccncc1 (configuration not stated)	KB-3-1 cytotox inconclusive (no result: SW480 rereplic, HT1080-NT tox, MCF10A rerep, HT1080 IDH1KD tx)
O=C(O)c1ccc(N2C(=O)CSC2=S)cc1	HT1080-NT tox inconclusive
O=C(c1ccc2c(c1)OCO2)C1CCCN(C2CCN(CCc3ccccc3)CC2)C1 (configuration not stated)	SW480 rereplic inconclusive, HT1080-NT tox 10.3µM, MCF10A rerep inconclusive, HT1080 IDH1KD tx 23.1µM
CCCCCC(=O)Nc1nc(C)c(-c2csc(Nc3ccc(Cl)cc3)n2)s1	HT1080 IDH1KD tx inconclusive
COCc1ccc(CN2CCC(C(=O)Nc3cccc(-c4cscn4)c3)CC2)o1	none
CC(C)(C)C1CCC(=NNc2nc3ccccc3[nH]2)CC1 (configuration not stated)	SW480 rereplic 16µM, HT1080 IDH1KD tx inconclusive
NS(=O)(=O)c1ccc(NC2=CC(=O)C(=O)c3ccccc32)cc1	KB-3-1 cytotox inconclusive, SW480 rereplic 3.3µM, HT1080-NT tox inconclusive, MCF10A rerep inconclusive, HT1080 IDH1KD tx inconclusive
COc1cccc(Oc2coc3cc(OC(=O)N4CCOCC4)ccc3c2=O)c1	KB-V1 cytotox inconclusive, SW480 rereplic inconclusive
NC(=O)c1cccc(-c2ccnc3c2CC(C(=O)Nc2ccccc2)O3)c1 (configuration not stated)	none (no result: SW480 rereplic, MCF10A rerep)
OCC1OC(n2cnc3c(=S)nc[nH]c32)C(O)C1O (configuration not stated)	KB-3-1 cytotox 0.58µM, KB-V1 cytotox inconclusive, MCF10A rerep inconclusive (no result: HT1080-NT tox, HT1080 IDH1KD tx)
Cc1ccccc1NC(=S)NC(C)CCc1ccccc1 (configuration not stated)	none
CCCOC(=O)c1ccc(N)cc1	none (no result: KB-3-1 cytotox, KB-V1 cytotox, HT1080-NT tox, HT1080 IDH1KD tx)
O=C1c2[nH]nc(-c3ccccc3O)c2C(c2ccc(Cl)cc2)N1Cc1ccco1 (configuration not stated)	KB-3-1 cytotox inconclusive (no result: SW480 rereplic, HT1080-NT tox, MCF10A rerep, HT1080 IDH1KD tx)
CC(=O)C1=CCC(c2cccc3ccccc23)N(S(=O)(=O)c2ccc(C)cc2)C1 (configuration not stated)	KB-3-1 cytotox inconclusive, KB-V1 cytotox 10.3µM, HT1080-NT tox inconclusive, HT1080 IDH1KD tx inconclusive (no result: SW480 rereplic, MCF10A rerep)
O=S(=O)(NCC(c1ccco1)N1CCN(c2ccccc2)CC1)c1cc(F)ccc1F (configuration not stated)	none (no result: SW480 rereplic, HT1080-NT tox, MCF10A rerep, HT1080 IDH1KD tx)
COc1ccc(N(CC(=O)Nc2cccc(C)c2C)S(=O)(=O)c2c(C)n[nH]c2C)cc1	KB-V1 cytotox 18µM
O=C(COc1ccccc1)Nc1nnc(-c2ccccc2)o1	none
